{"source": "PubChem BioAssay (NCATS)", "key": {"[1]": {"target": "Endonuclease 4 (Escherichia coli (strain K12)) (UniProt P0A6C1)", "assay": "Counterscreen for APE1 Inhibitors: qHTS Validation Assay for Inhibitors of Endonuclease IV (AID 1708)", "how_it_was_run": "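E. coli EndoIV at 2 nM final, preincubated 15 min at room temperature with compound, then 50 nM TAMRA/BHQ-2 THF abasic-site duplex added. Buffer: 50 mM Tris-HCl pH 7.5, 50 mM NaCl, 2 mM MgCl2, 1 mM DTT, 0.01% Tween-20. Kinetic fluorescence increase, third minus first read.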"}, "[2]": {"assay": "qHTS for differential inhibitors of proliferation of Plasmodium falciparum line 7G8 (AID 1815);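 note: potency is the fitted concentration of half-maximal effect; parasite growth measured after three days of incubation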"}, "[3]": {"assay": "qHTS for differential inhibitors of proliferation of Plasmodium falciparum line 3D7 (AID 1876);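 note: parasite growth measured after three days of culture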"}, "[4]": {"assay": "qHTS for differential inhibitors of proliferation of Plasmodium falciparum line Dd2 (AID 1882); note: series mostly up to about 29 µM; nearly all actives have a fitted effect of over 65% in size", "details": "Potency: Plasmodium falciparum Dd2 proliferation inhibition", "how_it_was_run": "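Dd2-infected erythrocytes (0.3% parasitemia, 2.5% hematocrit final) incubated with compound 72 h at 37 C, 5% CO2; lysed with saponin/Triton buffer containing SYBR Green I, incubated overnight in the dark, then read by fluorescence (485/535 nm). Normalized to 0.29 uM artemisinin and DMSO.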"}, "[5]": {"assay": "qHTS for differential inhibitors of proliferation of Plasmodium falciparum line W2 (AID 1883);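 note: potency is the fitted concentration of half-maximal effect; parasites grown with compound for 72 h before lysis and staining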", "details": "Potency: Plasmodium falciparum W2 proliferation inhibition"}, "[6]": {"target": "Ferritin light chain (Equus caballus) (UniProt P02791)", "sequence (P02791 2-175 limits assumed)": "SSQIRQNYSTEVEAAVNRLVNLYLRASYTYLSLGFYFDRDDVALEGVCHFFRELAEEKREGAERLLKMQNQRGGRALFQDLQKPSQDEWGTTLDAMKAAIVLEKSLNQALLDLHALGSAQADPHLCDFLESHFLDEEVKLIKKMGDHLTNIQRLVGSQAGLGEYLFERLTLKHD", "assay": "qHTS Validation Assay for Identification of Novel General Anesthetics (AID 2323); note: series mostly up to about 77 µM", "how_it_was_run": "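Normalized fluorescence response, scaled between free 1-AMA and 1-AMA/apoferritin complex, fitted to a four-parameter Hill equation for concentration-effect values. Binding mix: 10 uM horse-spleen apoferritin, 50% saturated 1-AMA in PBS; read 380/535 nm after 10 min.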"}, "[7]": {"target": "ATP-dependent DNA helicase Q1 (Homo sapiens) (UniProt P46063)", "sequence (P46063 whole entry, looked up)": "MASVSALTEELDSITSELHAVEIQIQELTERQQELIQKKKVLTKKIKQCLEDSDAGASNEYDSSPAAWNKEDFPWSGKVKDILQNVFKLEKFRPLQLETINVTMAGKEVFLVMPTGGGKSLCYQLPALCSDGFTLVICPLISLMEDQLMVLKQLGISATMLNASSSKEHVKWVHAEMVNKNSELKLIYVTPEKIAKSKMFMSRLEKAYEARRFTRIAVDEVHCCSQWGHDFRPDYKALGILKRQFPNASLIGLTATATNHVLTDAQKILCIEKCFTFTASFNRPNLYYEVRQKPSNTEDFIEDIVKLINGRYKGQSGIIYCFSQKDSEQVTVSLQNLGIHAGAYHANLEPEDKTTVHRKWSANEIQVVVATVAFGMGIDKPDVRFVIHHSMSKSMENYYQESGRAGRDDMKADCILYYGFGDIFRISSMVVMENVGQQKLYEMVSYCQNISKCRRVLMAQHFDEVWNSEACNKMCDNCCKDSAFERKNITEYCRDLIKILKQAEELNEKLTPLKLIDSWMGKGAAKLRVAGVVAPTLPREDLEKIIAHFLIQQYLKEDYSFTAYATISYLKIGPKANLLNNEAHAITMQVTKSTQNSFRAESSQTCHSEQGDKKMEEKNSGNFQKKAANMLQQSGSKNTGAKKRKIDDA", "assay": "qHTS Validation Assay for Inhibitors of RecQ-Like Dna Helicase 1 (RECQ1) (AID 2353)", "how_it_was_run": "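50 nM RECQ1T1 preincubated 15 min with compound in Tris pH 8.0 buffer with MgCl2, DTT, Tween-20 and 2.5 ug/ml poly(dI-dC); started with 200 nM TAMRA/BHQ-2 forked duplex and 2 mM ATP. Unwinding read as fluorescence (525/598 nm), two reads 2 h apart.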"}, "[8]": {"target": "RecQ-like DNA helicase BLM (Homo sapiens) (UniProt P54132)", "sequence (P54132 whole entry, looked up)": "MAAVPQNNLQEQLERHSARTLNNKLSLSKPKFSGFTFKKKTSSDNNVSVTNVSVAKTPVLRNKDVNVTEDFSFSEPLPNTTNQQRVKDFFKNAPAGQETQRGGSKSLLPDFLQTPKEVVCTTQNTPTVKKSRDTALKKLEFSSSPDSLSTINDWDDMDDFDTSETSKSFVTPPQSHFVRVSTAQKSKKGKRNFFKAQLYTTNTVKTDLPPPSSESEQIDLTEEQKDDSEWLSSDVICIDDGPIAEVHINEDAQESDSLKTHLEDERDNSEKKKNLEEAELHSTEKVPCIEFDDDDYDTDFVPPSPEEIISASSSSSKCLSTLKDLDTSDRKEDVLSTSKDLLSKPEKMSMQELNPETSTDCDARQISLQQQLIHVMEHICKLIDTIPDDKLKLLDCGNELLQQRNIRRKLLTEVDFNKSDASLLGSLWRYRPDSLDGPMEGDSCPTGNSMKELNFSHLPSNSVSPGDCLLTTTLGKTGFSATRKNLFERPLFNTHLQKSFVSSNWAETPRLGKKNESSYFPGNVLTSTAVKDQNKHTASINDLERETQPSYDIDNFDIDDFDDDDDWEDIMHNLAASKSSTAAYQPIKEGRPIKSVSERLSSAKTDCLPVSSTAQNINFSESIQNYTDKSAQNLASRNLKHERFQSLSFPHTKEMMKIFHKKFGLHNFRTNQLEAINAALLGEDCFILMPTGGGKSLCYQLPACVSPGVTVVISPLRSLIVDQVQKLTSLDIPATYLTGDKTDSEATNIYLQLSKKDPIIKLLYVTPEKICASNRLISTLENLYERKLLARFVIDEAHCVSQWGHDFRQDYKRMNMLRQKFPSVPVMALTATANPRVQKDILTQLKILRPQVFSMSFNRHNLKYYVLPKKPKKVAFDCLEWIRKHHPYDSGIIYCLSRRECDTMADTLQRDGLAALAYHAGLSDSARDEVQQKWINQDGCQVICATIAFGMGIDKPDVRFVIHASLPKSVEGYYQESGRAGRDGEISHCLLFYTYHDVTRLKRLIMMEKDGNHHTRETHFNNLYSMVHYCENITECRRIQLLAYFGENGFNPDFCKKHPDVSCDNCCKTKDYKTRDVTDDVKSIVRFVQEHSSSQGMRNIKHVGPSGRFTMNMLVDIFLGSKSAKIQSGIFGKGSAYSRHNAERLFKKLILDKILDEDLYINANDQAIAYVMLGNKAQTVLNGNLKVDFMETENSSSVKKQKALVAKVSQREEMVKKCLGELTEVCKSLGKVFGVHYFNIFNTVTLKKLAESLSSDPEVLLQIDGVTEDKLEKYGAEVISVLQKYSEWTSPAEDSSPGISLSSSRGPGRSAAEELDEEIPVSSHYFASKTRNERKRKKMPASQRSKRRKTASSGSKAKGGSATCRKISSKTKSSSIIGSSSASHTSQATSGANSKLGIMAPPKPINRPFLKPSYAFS", "assay": "qHTS Validation Assay for Inhibitors of Bloom's syndrome helicase (BLM) (AID 2364)", "how_it_was_run": "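50 nM BLM preincubated 15 min at room temperature with compound in pH 8.0 Tris buffer containing 2.5 ug/ml poly(dI-dC); started with 200 nM TAMRA/BHQ-2 forked duplex and 2 mM ATP (final). Unwinding read as TAMRA fluorescence increase, two reads 2 h apart.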"}, "[9]": {"assay": "Validation screen for inhibitors of Lassa infection (AID 463096; calls by dose curve)"}, "[10]": {"assay": "Validation screen for small molecules that induce DNA re-replication in MCF 10A normal breast cells (AID 463097); note: nearly all actives have a fitted effect of over 60% in size", "how_it_was_run": "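Following 48 hr compound incubation (37 C, 5% CO2), MCF 10A cells receive Hoechst for 40 min at 37 C. Nuclei are then scanned (excitation 405 nm, emission 500-530 nm) for total fluorescence intensity.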"}, "[11]": {"target": "Transient receptor potential cation channel subfamily V member 1 (Homo sapiens) (UniProt Q8NER1)", "sequence (Q8NER1 whole entry, looked up)": "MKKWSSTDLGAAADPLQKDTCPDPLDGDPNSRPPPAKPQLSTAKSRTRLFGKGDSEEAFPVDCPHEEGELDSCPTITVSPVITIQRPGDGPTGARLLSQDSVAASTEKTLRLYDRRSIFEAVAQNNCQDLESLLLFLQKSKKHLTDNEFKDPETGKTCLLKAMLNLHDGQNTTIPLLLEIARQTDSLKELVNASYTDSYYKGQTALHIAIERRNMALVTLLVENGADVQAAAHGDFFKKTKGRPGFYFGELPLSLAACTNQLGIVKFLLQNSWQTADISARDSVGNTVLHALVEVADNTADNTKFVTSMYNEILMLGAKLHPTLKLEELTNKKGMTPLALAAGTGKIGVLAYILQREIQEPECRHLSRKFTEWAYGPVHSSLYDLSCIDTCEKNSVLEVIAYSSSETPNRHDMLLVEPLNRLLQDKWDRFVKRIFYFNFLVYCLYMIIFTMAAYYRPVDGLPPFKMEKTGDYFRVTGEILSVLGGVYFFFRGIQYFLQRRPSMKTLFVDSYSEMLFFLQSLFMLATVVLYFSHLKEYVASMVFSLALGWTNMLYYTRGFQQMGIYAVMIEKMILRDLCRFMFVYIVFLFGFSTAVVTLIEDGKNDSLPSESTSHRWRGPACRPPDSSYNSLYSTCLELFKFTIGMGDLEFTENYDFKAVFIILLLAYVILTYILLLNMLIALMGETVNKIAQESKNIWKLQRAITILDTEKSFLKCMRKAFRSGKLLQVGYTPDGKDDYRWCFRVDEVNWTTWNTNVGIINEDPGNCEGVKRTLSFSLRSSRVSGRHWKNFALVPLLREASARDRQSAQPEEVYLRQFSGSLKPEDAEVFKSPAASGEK", "assay": "HTS Assay for Compounds that Act as Enhancers of the Vanilloid Receptor 1 (AID 488979)", "how_it_was_run": "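TRPV1 cells loaded with Fluo-8 calcium dye; compound added and Ca2+ signal (ex 480/em 520 nm) followed 3 min, then capsaicin at EC20 added and read 2 more min to detect enhancement.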"}, "[12]": {"target": "Thyrotropin receptor (Homo sapiens) (UniProt P16473)", "sequence (P16473 whole entry, looked up)": "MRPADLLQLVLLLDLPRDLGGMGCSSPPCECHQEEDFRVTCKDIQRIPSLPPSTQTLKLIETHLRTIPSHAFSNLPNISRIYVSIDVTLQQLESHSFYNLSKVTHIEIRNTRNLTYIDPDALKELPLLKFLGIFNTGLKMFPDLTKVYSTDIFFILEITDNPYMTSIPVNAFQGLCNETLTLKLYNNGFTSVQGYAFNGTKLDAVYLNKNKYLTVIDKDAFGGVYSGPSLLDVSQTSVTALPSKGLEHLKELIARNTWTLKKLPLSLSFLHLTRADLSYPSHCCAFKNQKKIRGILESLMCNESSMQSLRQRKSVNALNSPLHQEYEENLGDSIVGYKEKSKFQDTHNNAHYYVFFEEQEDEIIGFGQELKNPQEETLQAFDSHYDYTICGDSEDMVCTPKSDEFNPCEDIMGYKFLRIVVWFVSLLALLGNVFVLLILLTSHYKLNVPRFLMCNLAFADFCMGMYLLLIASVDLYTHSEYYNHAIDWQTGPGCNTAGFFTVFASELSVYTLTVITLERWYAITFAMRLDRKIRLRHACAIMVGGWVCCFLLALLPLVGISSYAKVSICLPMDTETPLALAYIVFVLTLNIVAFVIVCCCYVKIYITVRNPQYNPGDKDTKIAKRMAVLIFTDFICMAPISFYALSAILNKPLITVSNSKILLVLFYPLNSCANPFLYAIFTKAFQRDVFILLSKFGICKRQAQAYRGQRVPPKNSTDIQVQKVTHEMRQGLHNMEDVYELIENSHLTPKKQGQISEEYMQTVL", "assay": "qHTS Assay for Antagonists of the Thyroid Stimulating Hormone Receptor (AID 488980); note: series mostly up to about 58 µM", "how_it_was_run": "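Inhibition of TSH-stimulated cAMP accumulation was quantified by homogeneous time-resolved FRET in TSHR-transfected HEK293 cells. Agonist: TSH, 4 nM final (EC80).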"}, "[13]": {"target": "Thyrotropin-releasing hormone receptor (Homo sapiens) (UniProt P34981)", "sequence (P34981 whole entry, looked up)": "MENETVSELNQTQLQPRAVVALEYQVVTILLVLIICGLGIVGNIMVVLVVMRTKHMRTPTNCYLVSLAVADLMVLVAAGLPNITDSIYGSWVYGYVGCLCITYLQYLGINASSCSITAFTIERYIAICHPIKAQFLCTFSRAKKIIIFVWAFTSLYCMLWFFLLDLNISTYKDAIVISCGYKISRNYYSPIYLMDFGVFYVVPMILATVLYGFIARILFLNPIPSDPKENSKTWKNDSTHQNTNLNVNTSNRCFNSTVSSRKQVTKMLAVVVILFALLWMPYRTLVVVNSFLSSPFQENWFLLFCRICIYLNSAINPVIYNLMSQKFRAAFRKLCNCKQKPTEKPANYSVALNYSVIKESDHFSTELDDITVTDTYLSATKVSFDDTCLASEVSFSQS", "assay": "qHTS for Small Molecule Agonists and Allosteric Enhancers of Human TRH Receptor: Validation Screen for Agonists (AID 493127;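 active = calcium activation more than 3 SD above the typical response in the agonist read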)", "details": "TRH receptor agonist cell assay; at 2 µM; active compounds read high", "how_it_was_run": "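TRHR cells loaded with fluo-8 calcium dye; FDSS kinetic fluorescence (Ex 480/Em 530) read at 1 s/cycle after 23 nL compound addition. Agonist-mode calcium response recorded before the 10 nM TRH (EC20) addition.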"}, "[14]": {"target": "Galactokinase (Homo sapiens) (UniProt P51570)", "assay": "qHTS Validation Assay for Inhibitors of Human Galactokinase (GALK) (AID 493189)", "how_it_was_run": "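Enzyme activity is inferred from ATP consumption: human GALK phosphorylates galactose (100 uM) using 35 uM ATP for 1 h at room temperature, and luciferase-based Kinase-Glo Plus reports unconsumed ATP.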"}, "[15]": {"assay": "Validation screen for small molecules that induce DNA re-replication in SW480 colon adenocarcinoma cells (AID 504364)", "how_it_was_run": "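SW480 cells (250/well) exposed 48 h at 37 C, 5% CO2, then Hoechst-stained 40 min. Nuclear DNA content imaged by fluorescence scanning (405 nm excitation, 500-530 nm emission); re-replication scored as increased nuclei with elevated intensity.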"}, "[16]": {"target": "Voltage-gated inwardly rectifying potassium channel KCNH2 (Homo sapiens) (UniProt Q12809)", "assay": "qHTS Assay for Small Molecule Inhibitors of the Human hERG Channel Activity (AID 588834);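 note: top concentration of the series differs between compounds; lower thallium flux fluorescence means stronger hERG block; nearly all actives have a fitted effect of over 50% in size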", "how_it_was_run": "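Blockade is seen as reduced FluxOR thallium-flux fluorescence in U2OS cells expressing hERG from a BacMam construct, in Opti-MEM with 2% FCS. Concentration-response data fitted to the Hill equation for AC50.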"}, "Furin (Homo sapiens)": {"target": "Furin (Homo sapiens) (UniProt P09958)", "sequence (P09958 whole entry, looked up)": "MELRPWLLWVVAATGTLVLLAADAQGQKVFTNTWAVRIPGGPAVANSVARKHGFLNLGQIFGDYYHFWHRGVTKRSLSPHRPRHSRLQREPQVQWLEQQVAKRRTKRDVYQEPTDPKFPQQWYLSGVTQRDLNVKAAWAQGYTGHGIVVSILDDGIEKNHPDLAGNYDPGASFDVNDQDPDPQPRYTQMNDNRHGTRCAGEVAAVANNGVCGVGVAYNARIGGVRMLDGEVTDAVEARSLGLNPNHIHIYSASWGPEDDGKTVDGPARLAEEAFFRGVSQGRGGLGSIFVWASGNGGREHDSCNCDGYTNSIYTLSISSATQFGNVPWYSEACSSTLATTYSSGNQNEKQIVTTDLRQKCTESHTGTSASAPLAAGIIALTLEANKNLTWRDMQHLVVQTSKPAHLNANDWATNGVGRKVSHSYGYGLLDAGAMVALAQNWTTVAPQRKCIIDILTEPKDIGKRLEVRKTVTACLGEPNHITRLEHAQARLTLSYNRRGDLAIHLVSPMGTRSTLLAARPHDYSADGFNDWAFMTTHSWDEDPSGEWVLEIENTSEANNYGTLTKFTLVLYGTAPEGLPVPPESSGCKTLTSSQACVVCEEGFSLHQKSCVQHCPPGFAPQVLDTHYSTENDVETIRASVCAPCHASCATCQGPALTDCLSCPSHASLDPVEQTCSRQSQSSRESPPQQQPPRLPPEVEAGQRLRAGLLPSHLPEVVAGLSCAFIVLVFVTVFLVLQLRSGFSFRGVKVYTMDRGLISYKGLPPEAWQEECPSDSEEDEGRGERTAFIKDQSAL", "assay": "Furin counterscreen qHTS for Zika virus inhibitors (AID 1347149); note: potency is the fitted concentration of half-maximal effect; nearly all actives have a fitted effect of over 70% in size", "how_it_was_run": "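Fluorogenic cleavage of BOC-RVRR-AMC (2 microM final, Km ~15 µM) was monitored (ex 340, em 450 nm) at 37C after 15 min RT preincubation of 5 nM furin with compounds in HEPES pH 7.0 buffer with CaCl2 and Triton X-100. Percent inhibition was fitted to a 4-parameter Hill curve.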"}, "[17]": {"system": "Zika virus NS2B-NS3 protease (linked construct)", "assay": "Confirmatory screen NINDS AMC qHTS for Zika virus inhibitors (AID 1347152); note: potency is the fitted concentration of half-maximal effect; nearly all actives have a fitted effect of over 70% in size", "how_it_was_run": "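Concentration-response confirmation used the NINDS linked protease (NS2B hydrophilic domain joined to NS3 protease domain), 1 nM, with a 15-min compound preincubation. Substrate, Nle-KRR-AMC at 10 microM, was read by UV fluorescence before and after 15 min.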"}, "[18]": {"system": "Zika virus NS2B-NS3 protease (unlinked complex)", "assay": "Confirmatory screen GU AMC qHTS for Zika virus inhibitors (AID 1347153); note: potency is the fitted concentration of half-maximal effect; nearly all actives have a fitted effect of over 70% in size", "how_it_was_run": "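Unlinked enzyme 25 nM, Tris pH 8.0/0.01% Tween 20; cpd 15 min RT, dark; + AMC substrate 10 µM (Km 18.3 µM); 340/450 nm read at t0 and 15 min; % inhibition → 4-param fit.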"}, "[19]": {"system": "Zika virus NS2B-NS3 protease", "assay": "Primary screen GU AMC qHTS for Zika virus inhibitors (AID 1347154); note: potency is the fitted concentration of half-maximal effect; nearly all actives have a fitted effect of over 70% in size", "how_it_was_run": "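Unlinked Zika NS2B hydrophilic domain–NS3 protease complex at 25 nM in 10 mM Tris-HCl pH 8.0, 0.01% Tween 20, with an AMC peptide substrate. Fluorescence change (340/450 nm) over 15 min at room temperature, normalized to controls, fitted to 4-parameter Hill.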"}, "[20]": {"assay": "Vero cells viability qHTS for Zika virus inhibitors (AID 1347167)", "how_it_was_run": "(§1)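 Cells seeded at 2.5 x 10^5 cells/mL in DMEM with 4% FBS and attached overnight at 37 degrees C, then exposed to compound for 24 to 48 hours. Viability read as ATP content by CellTiter Glo luminescence.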"}, "[21]": {"assay": "HepG2 cells viability qHTS for Zika virus inhibitors (AID 1347168)", "how_it_was_run": "as §1"}, "[22]": {"assay": "Tertiary RLuc qRT-PCR qHTS assay for Zika virus inhibitors (AID 1347169)", "how_it_was_run": "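Inhibition of ZIKV-RLuc replication in Vero cells, read as Renilla luminescence 1-1.5 hrs after live-cell substrate addition, following 48-72 hrs infection at MOI 1-2 in presence of compound.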"}, "[23]": {"assay": "Primary qHTS for small molecule stabilizers of the endoplasmic reticulum resident proteome: Secreted ER Calcium Modulated Protein (SERCaMP) assay (AID 1508630)", "how_it_was_run": "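GLuc-SERCaMP-expressing SH-SY5Y cells, pretreated 16 h with compound, are challenged with thapsigargin to empty ER calcium stores; after 4 h, coelenterazine is added directly to the medium and luminescence is imaged.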"}}, "note": "A number with no mark means an inactive call. Results filed as inconclusive are left out. Entries that show only a call come without a potency. Activity calls are given as the source filed them. Unless noted, calls come from the whole dose curve; as a rule, active = well fitted curve in the direction sought with a large enough effect; inconclusive = small, poorly fitted or top-dose-only effect, or another doubt; inactive = no such curve, though single readings can be large; an effect the other way counts as inactive or inconclusive.", "data": [{"compound": "COC(=O)c1cc2c(cn1)[nH]c1ccccc12", "values": [{"measurement": "outcome", "setting": "[1]", "result": "inactive"}, {"measurement": "Potency", "setting": "[2]", "result": "11.2 µM (active)"}, {"measurement": "Potency", "setting": "[3]", "result": "inactive"}, {"measurement": "Potency", "setting": "[4]", "result": "inactive"}, {"measurement": "Potency", "setting": "[5]", "result": "12.6 µM (active)"}, {"measurement": "outcome", "setting": "[6]", "result": "inactive"}, {"measurement": "Potency", "setting": "[7]", "result": "inactive"}, {"measurement": "Potency", "setting": "[8]", "result": "inactive"}, {"measurement": "Potency", "setting": "[9]", "result": "inactive"}, {"measurement": "Potency", "setting": "[10]", "result": "inactive"}, {"measurement": "outcome", "setting": "[11]", "result": "inactive"}, {"measurement": "outcome", "setting": "[12]", "result": "inactive"}, {"measurement": "activation", "setting": "[13]", "result": 1.44, "unit": "%"}, {"measurement": "outcome", "setting": "[14]", "result": "inactive"}, {"measurement": "Potency", "setting": "[15]", "result": "inactive"}, {"measurement": "Potency", "setting": "[16]", "result": "inactive"}, {"measurement": "Potency", "setting": "Furin (Homo sapiens)", "result": "24.1 µM (active)"}, {"measurement": "Potency", "setting": "[17]", "result": "24.1 µM (active)"}, {"measurement": "Potency", "setting": "[18]", "result": "24.1 µM (active)"}, {"measurement": "Potency", "setting": "[19]", "result": "23.8 µM (active)"}, {"measurement": "Potency", "setting": "[20]", "result": "inactive"}, {"measurement": "Potency", "setting": "[21]", "result": "inactive"}, {"measurement": "Potency", "setting": "[22]", "result": "inactive"}, {"measurement": "Potency", "setting": "[23]", "result": "inactive"}]}]}
